High-throughput results (PubChem BioAssay)
Pol beta inh = blocks human DNA polymerase beta activity | P06746 | Pol beta primer extension/strand displacement, fluorescence kinetic | Potency, µM (top dose mostly 114 µM), hits mostly inhibitors | 340,000 compounds, 1.3% hits
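Values derive from four-parameter Hill fits of normalized kinetic data: reads at 0 and 10 min following addition of 50 nM substrate to 10 nM Pol beta preincubated 15 min with compound.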
WRN helicase inh = inhibitors of human WRN helicase | Q14191 | WRN helicase unwinding, fluorescent forked duplex, kinetic | Potency, µM (series often up to 114 µM), actives largely listed as inhibitors | 360,000 compounds, 0.46% hits | AID 651768; note: nearly all actives have a fitted effect of over 55% in size
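WRN at 20 nM final was preincubated with compound for 15 min at room temperature; reaction started with 100 nM forked duplex oligonucleotide carrying fluorophore and quencher plus 2 mM ATP (final). Unwinding followed kinetically by red fluorescence (ex 525/em 598 nm).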
POLH inh = blocks human DNA polymerase eta activity. Q9Y253. recombinant Pol eta, fluorescent DNA replication assay. Potency, µM (series often up to 114 µM), most hits filed as inhibitors. 390,000 compounds, 1.2% hits
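Pol eta (10 nM) was preincubated with compounds for 15 min at room temperature, after which fluorescent replication substrate (50 nM final) was added to start the reaction. Fluorescence was read kinetically at 0 and 10 min.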
POLI inh = DNA polymerase iota (human) inhibition; Pol iota fluorescent replication assay, 10 min; Potency, µM (titrated, usually from 115 µM), actives largely listed as inhibitors; 390,000 compounds, 1% hits; AID 588590
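Pol iota at 10 nM preincubated 15 min with compounds at room temperature; reaction started with fluorescent substrate, 50 nM final. Fluorescence read kinetically at 0 and 10 min; buffer-only wells as negative control.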
PI5P4K alpha inh = blocks human PI5P4K alpha kinase activity. P48426. PI5P4Kalpha enzyme, ADP-Glo luminescence, 60 min; active compounds read low. max response, %. 330,000 compounds, 1.2% hits. AID 652105; active = max response of -50% or lower; inconclusive = between -30% and -50%; inactive = -30% or higher; note: value at the top dose of about 77 µM
Target sequence (P48426 whole entry, looked up): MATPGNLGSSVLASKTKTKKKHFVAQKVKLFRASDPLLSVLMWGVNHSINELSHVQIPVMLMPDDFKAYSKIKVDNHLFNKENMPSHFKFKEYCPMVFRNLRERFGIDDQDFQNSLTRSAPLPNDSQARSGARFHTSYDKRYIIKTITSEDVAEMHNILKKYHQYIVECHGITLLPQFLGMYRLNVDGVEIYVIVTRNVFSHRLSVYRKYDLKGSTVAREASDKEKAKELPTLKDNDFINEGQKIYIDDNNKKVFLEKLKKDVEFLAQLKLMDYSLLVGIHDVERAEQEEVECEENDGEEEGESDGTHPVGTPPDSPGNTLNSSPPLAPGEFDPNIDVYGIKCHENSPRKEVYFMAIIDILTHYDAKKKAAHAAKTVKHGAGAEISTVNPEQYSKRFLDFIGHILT
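Human PI5P4Kalpha with substrate in 0.038 M HEPES pH 7.4, 0.28 mM EGTA, 0.1% CHAPS, 5% DMSO; reaction started with 5 microM ATP (final), 60 min at room temperature. ADP formed read by ADP-Glo luminescence.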
Pol kappa inh = blocks human DNA polymerase kappa activity. AID 588579. Q9UBT6. Potency, µM (series often up to 107 µM), usual class: inhibitors. 400,000 compounds, 0.53% hits. purified Pol kappa, fluorescent DNA synthesis assay, 10 min
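50 nM final substrate added after 15 min RT preincubation of 10 nM Pol kappa with compound; fluorescence read at 0 and 10 min.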
Numbers stand for hits; – = inactive; ? = inconclusive; · = not tested or not shown; [ ] = dose if it differs, or a comment. In the library only some 2.8% were active in any assay of this set; here they are far more common. Unless noted, calls come from the whole dose curve; as a rule, active = well fitted curve in the direction sought with a large enough effect; inconclusive = small, poorly fitted or top-dose-only effect, or another doubt; inactive = no such curve, though single readings can be large; an effect the other way counts as inactive or inconclusive.

SMILES | Pol beta inh | WRN helicase inh | POLH inh | POLI inh | PI5P4K alpha inh | Pol kappa inh
C=CCOc1ccc(/C=N/n2nnnc2N)cc1OC | · | – | – | – | – | –
CCn1ccc2cc(S(=O)(=O)N3CCCN(C(=O)Nc4cc(Cl)ccc4C)CC3)ccc21 | – | · | – | ? | · | –
Cc1cc(C(F)(F)F)n(-c2nc(C(=O)N/N=C/c3ccc(F)cc3)cs2)n1 | – | – | – | 89.1µM | – | –
O=C(N/N=C/c1ccco1)c1cccc(S(=O)(=O)Nc2ccccc2Cl)c1 | 22µM | ? | 20µM | 45µM | – | ?
O=C(/C=C/c1ccc([N+](=O)[O-])cc1)NC1CC2CCC1C2 (centres undefined) | – | – | – | – | -52 | –
CN(C)CCn1nnnc1SCC1=C(C(=O)O)N2C(=O)[C@@H](NC(=O)Cc3csc(N)n3)[C@H]2SC1 | · | – | ? | 14µM | – | 50µM
Cc1cccc(/C=C/c2cccs2)n1 | · | · | · | – | · | –
Cc1c(CCC(=O)O)c(=O)oc2cc(OCc3ccccc3Br)ccc12 | 50µM | ? | – | – | – | –
CCOC(=O)N1CCC(N2Cc3cccc(C(=O)NCc4ccccc4OC)c3C2=O)CC1 | – | – | – | – | – | –
CCOC(=O)C(=C1Nc2ccccc2N1)n1c(-c2cnccn2)nc2ccccc21 | · | – | · | · | – | ·
Cc1c(C(=O)NC(C)c2ccccn2)oc2c(Cl)cccc12 (centres undefined) | · | – | – | – | – | –
CC(C)(C)c1ccc(OCCC(=O)OCC(=O)Nc2ccc(N3CCOCC3)cc2)cc1 | · | – | ? | – | – | –
CN(C(=S)NC(=O)c1ccc(Cl)cc1)C1CCCCC1 | 11.2µM | – | ? | ? | -97.9 | –
COc1cccc(-c2[nH]nc3c2C(c2ccoc2)C(C#N)=C(N)O3)c1 (centres undefined) | 35.5µM | ? | ? | ? | · | –
N=C(N)SCc1ccccn1 | – | – | – | – | ? | –
COc1ccc2c(c1)N(C)/C(=C/c1cccc[n+]1C)S2 | 40µM | –[11.6 µM] | – | ? | – | –
CCn1cc(CN2CCC(n3nccc3NC(=O)CCOc3ccccc3)CC2)c(C)n1 | – | – | – | – | – | –
O=C1CSC(=S)N1N=Cc1c(O)ccc2ccccc12 | · | ? | – | ? | -73 | –
Cc1cc(N)c2cc(NC(=O)Nc3ccc4nc(C)cc(N)c4c3)ccc2n1 | · | · | · | · | · | 6.31µM
COc1ccc(CN(Cc2ccco2)c2cnc(S(C)(=O)=O)nc2C(=O)Nc2ccc(C)c(C)c2)cc1 | – | · | – | – | · | –
NC(=O)[C@@H]1CCCCNc2c(I)cc([N+](=O)[O-])cc2C(=O)N[C@@H](CCC(=O)O)C(=O)N[C@@H](CO)C(=O)N1 | – | ? | 6.31µM | 17.8µM | – | 50.1µM
O=C(c1cccnc1)N1CCN(c2c(Cl)cccc2[N+](=O)[O-])CC1 | – | – | – | – | – | –
Cc1ccc(OCC(=O)NCC2(N3CCOCC3)CCCCC2)cc1C | – | · | – | 89µM | · | ?
Nc1nc2c([nH]c(=O)n2C2OC(CO)C(O)C2O)c(=O)[nH]1 (centres undefined) | · | · | · | · | · | –
Cc1cc2nc(-c3cccc(Cl)c3)c(CC(C)(C)C)n2c(C)c1Br | · | – | · | · | – | ·
SMILES | Pol beta inh | WRN helicase inh | POLH inh | POLI inh | PI5P4K alpha inh | Pol kappa inh
O=C(C[n+]1ccccc1Br)c1ccc2c(c1)CCCC2 | · | · | · | 71µM | · | ?
COc1cccc2sc(N(Cc3cccnc3)C(=O)c3ccc4c(c3)OCCO4)nc12 | – | · | – | – | · | –
Cc1ccn2c(=O)cc(COc3ccc(NC(=O)COc4ccc(C)c(C)c4)cc3)nc2c1 | – | · | – | – | · | –
S=C(SSC(=S)N1CCOCC1)N1CCOCC1 | · | – | · | · | -88 | ·
Cc1c(Br)cc(C(=O)O)c(C)c1C | – | – | – | – | – | –
CC1(C(=O)NS(=O)(=O)c2ccc3ccccc3c2)CCN1C(=O)Cc1ccc(-c2ccccc2)cc1 (centres undefined) | · | – | · | · | – | ·
O=C(O)c1cc(N=Cc2c(O)c3ccccc3oc2=O)ccc1O | – | – | ? | – | -65 | –
CC(=O)c1ccc(N2C(=O)C3C(C2=O)C(C(=O)c2ccc(Cl)cc2)N2CCCC32)cc1 (centres undefined) | – | – | ? | – | -53.7 | –
Cc1cccc(C)c1NC(=O)CN(C)C(=O)CSC(=S)N1CCCC1 | · | – | – | – | – | –
